Measurements as given in PubChem BioAssay AID463190 (Sanford-Burnham Center for Chemical Genomics, 2010).
The campaign covered roughly 330,000 compounds. About 7,300 (2.2%) were called active. What follows is part of a selection rich in actives, with near analogues and random picks from the rest. A number with no mark means an inactive call.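 The calls were made as follows: active = inhibition of at least 40%; inactive = the rest.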

Test: growth inhibitors of tim10-1 mutant yeast, primary screen, luminescence, uHTS (AID 463190);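 also: mutant grown at 25 °C; 0% = DMSO wells with yeast and 100% = wells holding no yeast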
Conditions: S. cerevisiae tim10-1 ts strain growth, BacTiter-Glo, 24 h; at 20 µM; stronger effect = higher value

Row | Compound | inhibition
1 | CC(NC(=O)CN(C)S(=O)(=O)c1ccc(F)cc1)C1CC2CCC1C2 (stereo unspecified) | 25.6%
2 | COC(=O)c1ccc(NC(=O)c2ccccc2NS(=O)(=O)c2ccccc2)cc1 | 40.3% (active)
3 | CCCOc1cccc(C(=O)NCCCNC(=O)c2cccnc2)c1 | -5.09%
4 | COc1ccccc1/C=C/C(=O)NC1CC2CCC1C2 (stereo unspecified) | 19.5%
5 | CCN1CCN(c2nc(Nc3cccc(F)c3)nc(N)c2[N+](=O)[O-])CC1 | 9.58%
6 | C/C(=N\NC(=O)c1cc2c(s1)CCC(C)C2)c1cccnc1 (stereo unspecified) | 39.6%
7 | O=C1C(Cc2ccc(O)cc2)NC(=S)N1Cc1ccccc1 (stereo unspecified) | -2.4%
8 | C#CCCCc1nc2ccccc2c(=O)n1N | 6.38%
9 | CCOC(=O)C1(CCOc2ccccc2)CCN(Cc2cc(OC)cc(OC)c2)CC1 | 30.7%
10 | CCC(=O)N1CCc2cc(S(=O)(=O)CCC(=O)N3CCN(c4ccccc4F)CC3)ccc21 | 22%
11 | O=C(CSC(=S)N1CCOCC1)c1ccccc1 | 5.05%
12 | CC(C)(C)c1cc(CN2CCN(CCC#N)CC2)cc(C(C)(C)C)c1O | -1.87%
13 | CCOC(=O)Cc1csc(NC(=O)CSc2nnc(-c3cccnc3)n2Cc2ccco2)n1 | 13.4%
14 | CC(=O)Nc1nc(C)c(Cc2ccccc2)c(=O)[nH]1 | 13.2%
15 | Cc1cccc(NC(=O)c2cc([N+](=O)[O-])ccc2N2CCN(C)CC2)c1 | 10%
16 | Cc1ccc(C(=O)CCC(=O)N(C)CC(=O)Nc2c(Cl)cccc2Cl)cc1 | 97.9% (active)
17 | COc1ccc(CCNC(=O)COC(=O)c2ccc[nH]c2=O)cc1 | 7.85%
18 | COc1ccccc1-n1c(=S)[nH]c2c(sc(=S)n2-c2ccc(C)cc2C)c1=O | 8.48%
19 | CCCc1nn2c(=O)cc(CSCC(=O)Nc3cccc(C)c3)nc2s1 | 5.18%
20 | O=C(N/N=C/c1ccc(OCC2COCCO2)cc1)c1ccc(Br)cc1 (stereo unspecified) | -0.668%
21 | O=C(COC(=O)CN1C(=O)C2CCCCC2C1=O)Nc1ccc(F)c(F)c1F (stereo unspecified) | 8.83%
22 | Cc1[nH]c2ccccc2c1/C=C(/C#N)C(=O)NC(C)C | 20.4%
23 | CCOC(=O)C(=Cc1ccccc1OC)C(=O)OCC | 49.6% (active)
24 | COCCNC(=O)/C(C#N)=C/c1cccc(OCc2ccccc2)c1 | 52.7% (active)

Row | Compound | inhibition
25 | O=C(Cc1ccccn1)c1ccc(O)cc1O | 4.18%
26 | O=c1nc(N2CCOCC2)nc2n1CCO2 | -13.4%
27 | Cc1sc2c(c1C)c(=O)n(-c1ccccc1)c1nncn21 | 20.4%
28 | CC(C)CCNC(=O)c1ccc2c(Cl)c3c(nc2c1)CCC3 | 41% (active)
29 | CN1CCN(C(=O)CCc2ncc(C(F)(F)F)cc2Cl)CC1 | -4.04%
30 | COc1ccc(OC)c(-c2c(=O)n(OCc3ccccc3Br)c3ccccc3[n+]2[O-])c1 | 47.1% (active)
31 | O=C(CSc1ccc2nnc(-c3ccccc3)n2n1)N1CCCc2ccccc21 | -0.717%
32 | NC(=O)CC[C@@H]1NC(=O)[C@H](CO)NC(=O)c2cc([N+](=O)[O-])cc(I)c2NCC[C@@H](C(N)=O)NC1=O | -26.8%
33 | Cc1ccc(-c2ccc(=O)n(CC(=O)NCCCN3CCCCC3)n2)cc1 | -3.38%
34 | CCOC(=O)c1ccc(N2C(=O)CC(N3CCC(C(=O)OCC)CC3)C2=O)cc1 (stereo unspecified) | 43.8% (active)
35 | CC(C)(C)NC(=O)NC(=O)COC(=O)CCC1CCCCC1 | 40.3% (active)
36 | CCS(=O)(=O)Nc1ccc(C2=NN(S(=O)(=O)c3ccc(F)cc3)C(c3ccco3)C2)cc1 (stereo unspecified) | 13.9%
37 | O=[N+]([O-])/C=C/c1ccc2c(ccn2Cc2ccccc2)c1 | -97.4%
38 | Cc1cc2nc(-c3ccc(NC(=O)c4cccnc4)cc3)oc2cc1C | 12.5%
39 | CCCN(CCC)c1c([N+](=O)[O-])c(=O)oc2ccccc12 | 11%
40 | O=C(O)CSC(NC(=O)c1cccnc1)(C(F)(F)F)C(F)(F)F | -2.15%
41 | COc1ccccc1NC(=O)N1CCCC1C(=O)NCc1cccs1 (stereo unspecified) | 16.7%
42 | CCOC(=O)Cc1csc(SCc2cc(=O)oc3cc(O)ccc23)n1 | 12.7%
43 | CCOC(=O)c1ccc(NNC(C)=O)c([N+](=O)[O-])c1 | 9.84%
44 | Cc1ccccc1OCC(=O)NNC(=O)c1ccc(-n2cncn2)c([N+](=O)[O-])c1 | -11%
45 | CC(=O)Oc1ccc2c(=O)oc(-c3ccc([N+](=O)[O-])cc3)nc2c1 | 22.6%
46 | Nc1nc(CC(=O)CSc2ccc(Cl)cc2)nc(Nc2ccc(F)cc2)n1 | 1.48%
47 | CC(=NCc1ccco1)C1=C(O)c2ccccc2C1=O | 34.3%
48 | COc1ccc(/C=N/N=C2/C(=O)Nc3ccccc32)cc1O | 9.34%

Row | Compound | inhibition
49 | O=C(/C=C/c1ccc(Cl)c([N+](=O)[O-])c1)c1ccc(O)cc1 | 41.3% (active)
50 | N#Cc1ccccc1Sc1ccccc1C(=O)OCC(=O)NC1CCCCC1 | 1.29%
51 | COc1ccc2oc(C(=O)OCC(=O)N(CC(C)C)c3c(N)n(Cc4ccccc4)c(=O)[nH]c3=O)c(C)c2c1 | -2.22%
52 | Cc1cc(C)n(-c2nc(SCC(=O)N3CCCC3)c3c4c(sc3n2)CCCC4)n1 | 52.2% (active)
53 | O=C(O)C1CCCN1S(=O)(=O)c1ccc(Br)cc1 (stereo unspecified) | -5.99%
54 | O=C(CN1CCN(C(=S)NC2CCCC2)CC1)Nc1ccc(Oc2ccccc2)cc1 | 12.6%
55 | C/C(=N\Nc1nc(Nc2ccccc2)nc(N2CCOCC2)n1)c1cccs1 | 41.3% (active)
56 | O=C1COc2ccc(NC(=O)N3CCN(c4ccc(F)cc4)CC3)cc2N1 | -1.3%
57 | O=C(c1cc(C(=O)N2CCN(c3ccc(F)cc3)CC2)cc([N+](=O)[O-])c1)N1CCN(c2ccc(F)cc2)CC1 | -17.5%
58 | CC(Nc1ccccc1)c1cccnc1 (stereo unspecified) | -3.38%
59 | O=C(N/N=C/c1cccc(OCc2ccccc2)c1)c1ccc(Br)o1 | 27.9%
60 | COc1ccccc1C(=O)NC(=S)Nc1ccccc1N1CCCCC1 | 41.9% (active)
61 | Cc1ccc(C(=O)N/N=C\c2cc(Br)c(Br)o2)cn1 | 3.87%
62 | Cc1ccc(C(=O)COC(=O)CCN2C(=O)C3C4CC(C(Br)C4Br)C3C2=O)cc1 (stereo unspecified) | 7.92%
63 | Cc1cc([N+](=O)[O-])c(-c2ccc(/C=N/n3cnnc3)o2)cc1Cl | 16.2%
64 | CC(=O)Nc1ccc(S(=O)(=O)Nc2ccc(N3CCCCC3)cc2)cc1 | 3.03%
65 | Nc1ccccc1SC(C[N+](=O)[O-])c1ccccc1 (stereo unspecified) | 48.9% (active)
66 | CC(=O)N1CCN(CC(=O)Nc2ccc(SC(F)F)cc2)CC1 | -0.192%
67 | O=C(Cc1c(F)cccc1Cl)Nc1ncc([N+](=O)[O-])s1 | 32.8%
68 | CCOC(=O)c1c(-c2cccc(N)c2)cn2ccccc12 | 10.5%
69 | CCC(C)c1ccccc1NC(=O)CN(C)CC(=O)Nc1ccccc1SC (stereo unspecified) | 11.9%
70 | COc1ccc(-c2cc(=O)oc3cc(OCC(=O)N[C@@H](Cc4c[nH]c5ccccc45)C(=O)O)ccc23)cc1 | 16.2%
71 | O=C1CCCc2c1[nH]c1ccc(Br)cc21 | 13.5%
72 | Cc1cccc(C(=O)NCC(=O)OCC(=O)N2CC3(C)CC2CC(C)(C)C3)c1 (stereo unspecified) | 15.2%

Row | Compound | inhibition
73 | C/C(=N\NC(=S)NCc1ccccc1)C1CCCCC1 | 42.6% (active)
74 | O=C1c2cccc3c([N+](=O)[O-])ccc(c23)C(=O)N1CC1CCCO1 (stereo unspecified) | 71.2% (active)
75 | O=C1CC(c2ccccc2)=NN1c1ccc([N+](=O)[O-])cc1 | 44.5% (active)
76 | COc1ccccc1CNC(=O)c1ccc(SC)cc1OC | 41.4% (active)
77 | Cc1cc(C)n2nc(CNS(=O)(=O)c3c(F)c(F)c(F)c(F)c3F)nc2n1 | 3.29%
78 | c1ccc(Cc2ccc(OCCn3ccnc3)cc2)cc1 | -1.87%
79 | Cc1ccnc(NC(=O)Cn2ccc([N+](=O)[O-])n2)c1 | 14.6%
80 | N#C/C(=C\c1ccc(N2CCOCC2)o1)C(=O)N1CCOCC1 | 9.56%
81 | CC(C)(C)c1ccc(C(=O)NNC(=O)Cc2ccccc2)cc1 | -12.1%
82 | CCOC(=O)/C=C/CN(C(=O)OC(C)(C)C)S(=O)(=O)N1CC=CC1 | 17.9%
83 | CN(C)c1ccc(C(CNC(=O)c2ccc(F)cc2)c2c[nH]c3ccccc23)cc1 (stereo unspecified) | 37.2%
84 | CN(CCC1CCOCC1)Cc1cn[nH]c1-c1ccc(-c2ccccc2)cc1 | 18%
85 | COc1ccc(/C=C/C2=CC(C)(C)NC(=S)N2)c(OC)c1 | 42.8% (active)
86 | Cc1ccccc1OCC(=O)NCC(=O)OCC(=O)c1ccc2ccccc2c1 | 18.3%
87 | O=c1[nH]cnc2c1c(-c1ccccc1)cn2-c1ccc(F)cc1 | 34.1%
88 | O=C(NC1(C(F)(F)F)NC(=O)N(Cc2cccnc2)C1=O)c1ccccc1Cl (stereo unspecified) | 9.72%
89 | O=c1nc(N/N=C/c2ccco2)cn[nH]1 | 17.8%
90 | O=C(NCC1CCCO1)c1cc2c(s1)CCCC2 (stereo unspecified) | -4.36%
91 | CCCCn1c(CCCNC(=O)CC)nc2ccccc21 | 0.782%
92 | Cc1cccc(NC(=S)NCc2ccc3[nH]c4c(c3c2)CCCC4)c1 | 41.3% (active)
93 | CCN(CC)C(=O)CSc1nnc(C2CCCCC2)o1 | 2.18%
94 | O=C(NCc1ccco1)c1nc2ncccn2n1 | 1.9%
95 | CCOC(=O)C1=C(c2ccccc2)NC(=O)NC1c1cc(OCC)c(O)c([N+](=O)[O-])c1 (stereo unspecified) | -5.37%
96 | COc1cc2sc(C)nc2cc1C | 13.3%
